Assay [1] in a line: blockers of polyQ-driven CASP3 activation – cell-based (AID 1583). The following applies: polyglutamine-induced caspase-3 activation, cell assay; stronger effect = higher value;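 tested at 10 µM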.
Assay [2] in a line: yeast 75Q aggregation reduction – 75Q-TubU reporter (AID 1593). The following applies: Yeast 75Q polyglutamine aggregation reporter.
Assay [3] is described as follows: restoration of touch response, mutant HTT neurons – whole organism, C. elegans mechanosensory neurons, N-terminal huntingtin (AID 1599). As to conditions: C. elegans polyQ-huntingtin mechanosensory neurons, stronger effect = higher value.
Assay [4] is described as follows: blockers of cytochrome c efflux from mitochondria – biochemical, purified mitochondria (AID 1603).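 Note: mouse liver mitochondria challenged with calcium chloride; signal normalized to the plate average as 100%.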 As to conditions: stronger effect = lower value.
Assay [5] can be described thus: polyglutamine aggregate formation blockers (AID 1604). The following applies: polyglutamine-induced protein aggregation inhibition assay; stronger effect = higher value; tested at 2.5 µM.
Assay [6] is described as follows: glutamate transport activators, MN-1 cells, MN-1 cell line (AID 1612).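 Note: tested at 1 µM final; 0% = mean of DMSO vehicle wells on each plate; positive means more glutamate uptake than control and negative means less.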 As to conditions: MN-1 motor neuron cells, stronger effect = higher value.
Assay [7] in a line: 75Q-TubH aggregate inhibition, S. cerevisiae, yeast (AID 1616). The following applies: S. cerevisiae 75Q-TubH polyglutamine aggregation suppression; stronger effect = higher value.
A short description of assay [8]: galactose survival enhancers in mitochondrial complex I cybrids – cell-based, galactose medium, ATP luminescence, primary screen (AID 1645843;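 active = z-score of at least 1.8 in each of two replicates, scored against plate mean and spread of sample wells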;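 note: positive z means more ATP and so rescue of galactose-driven cybrid death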). As to conditions: complex I mutant cybrid cells, 72 h, stronger effect = higher value.
Assay [9] is described as follows: growth inhibition, single agents and combos, ICB984, cell-based, cisplatin or BGB combos, synergistic combos for chromothripsis tumors (AID 1671451; call rule not given here;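 note: cells exposed for 96 hours before readout; 0% = vehicle DMSO and 100% = killing by high DMSO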). The following applies: ICB984 medulloblastoma cells, drug combinations, stronger effect = higher value.
Assay [10] can be described thus: compounds altering viability of human ES cells (AID 493140; call rule not given here;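 note: cells exposed to compounds for four days before counting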). As to conditions: human embryonic stem cell survival screen; stronger effect = higher value.
The nature of assay [11]: signal quenchers or enhancers, Cy5 substrate/SSB – biochemical, NIH Clinical Collection, E. coli SSB, artefact control for HCV NS3 helicase inhibitor project (AID 743268; call rule not given here). The following applies: Cy5-oligo bound E. coli SSB, fluorescence interference.
The subject of assay [12] is Hepatitis C virus NS3 helicase. As to the kind of experiment: blockers of NS3h binding to DNA – biochemical, fluorescence polarization, NIH Clinical Collection, primary screen (AID 743270; call rule not given here). As to conditions: NS3 helicase binding to Cy5-dT15 DNA, stronger effect = higher value, concentration not given here. A general note: Fluorescence polarisation rises when a labelled molecule tumbles more slowly, as on binding a larger partner.

The target of assay [13] is Single-stranded DNA-binding protein (Escherichia coli (strain K12)) (UniProt P0AGE0). As to the kind of experiment: SSB-ssDNA binding inhibitors – biochemical, fluorescence polarization, NIH Clinical Collection, counter-screen for HCV NS3 helicase inhibitor project (AID 743271; in the data active = inhibition above about 28%). As to conditions: E. coli SSB-DNA binding, stronger effect = higher value, concentration not given here.

The nature of assay [14]: compounds distorting NS3 helicase fluorescence signal – biochemical, NIH Clinical Collection, artefact control for HCV NS3 helicase inhibitor project (AID 743272; call rule not given here;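 note: HCV NS3 helicase with a Cy5 labelled single stranded DNA probe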). The following applies: fluorescence interference counterscreen, HCV NS3 helicase assay; stronger effect = lower value. Background: A counterscreen serves to expose hits that act by an unwanted route or on another target.

Another assay relates to R275C. As to the kind of experiment: BK channel mutant inhibitors and activators – cell-based, U2OS BacMam, thallium flux, beta subunits, selectivity assay, profiling panel (AID 1259406).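 Note: initial slope of Thallos dye fluorescence rise after thallium is added; log ratio against the mean of 0.3% DMSO vehicle wells on the same plate.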 As to conditions: U2OS BacMam BK variants, at 30 µM.
For a further assay, the system named is R275C/beta1. The description is as above. The following applies: U2OS BacMam BK variants, at 30 µM.
The test system of a further assay is R275C/beta2Delta. The assay is described as above. The following applies: U2OS BacMam BK variants, at 30 µM.
The subject of another assay is R275C/beta4. The assay is described as above. As to conditions: U2OS BacMam BK variants, at 30 µM.
For a further assay, the system named is R275C/Slo1WT/beta2. The description is as above. As to conditions: U2OS BacMam BK variants, at 30 µM.
The mark [15] stands for this setting: measured here: 5 uM single agent, at 5 µM.

Several values for one entry are separate records, joined by “and”; a condition that tells them apart may be missing. Equal values may be shown once. For some of these results: Results with a measured potency or affinity are listed apart. Activity calls are given as the source filed them.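 Rule for the calls, unless noted: active = thallium flux through the channel raised or lowered by more than 3 SD from vehicle-only wells, actives on both sides; inactive = the rest.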

For orientation: inhibition means the relative decrease from the control value, in per cent. In the case of `CCN(CC)CCCC(C)Nc1c2ccc(Cl)cc2nc2ccc(OC)cc12` (centres undefined), the inhibition in assay [1] is -263%; in assay [9] (BGB IC20 combo, at 0.005 µM), -4.02%; in assay [9] (BGB IC40 combo, at 0.005 µM) it was 16.5%; in [9] (BGB IC40 combo, at 0.05 µM), 90.3%; in assay [9] (at 0.5 µM), -2.08% (inactive); in assay [9] (cisplatin combo, at 0.05 µM), 90%. Further, the inhibition was -4.11% in assay [9] (cisplatin combo, at 0.5 µM); -21.6% in assay [9] (cisplatin combo, at 5 µM); 1.6% in [9] (setting [15]). This molecule displayed a score in [2] of 0.79. The same molecule had a rescue above control in [3] of 26.7. For the same molecule, the cytochrome c release ratio in assay [4] came to 1.44. Also, the inhibition of aggregation in assay [5] was found to be 77.3%. Moreover, the glutamate uptake change in [6] is 2.03%. The molecule further had an aggregation suppression score in assay [7] of 1.04. Also, in assay [8], the z-score was -1.35 (inactive) and -2.13 (inactive).

Turning to `NNC(=O)c1ccncc1`, the inhibition is -15% in assay [1], -2.27% (inactive) in assay [12] and 3.34% (inactive) in assay [13]. In [2], this molecule yielded a score of 1.32. The molecule also came in with a rescue above control in assay [3] of -6.58. In addition, the cytochrome c release ratio in [4] was 1.2. This molecule showed an inhibition of aggregation in [5] of 30.1%. For the same molecule, the glutamate uptake change in assay [6] was -15.1%. The aggregation suppression score in assay [7] is 1.6. The survival in assay [10] is 30.9 (inactive). Moreover, the fluorescence ratio in assay [11] is 1.01 (inactive); in assay [14], 0.93 (inactive). For the same molecule, the z-score in assay [8] is 0.55 (inactive) and 0.315 (inactive). Moreover, the log fold change Tl+ flux with R275C was 0.00765 (inactive); in the assay with R275C/beta1 it was -0.00353 (inactive); in the assay on R275C/beta2Delta, 0.0339 (inactive); in the assay on R275C/beta4, 0.0039 (inactive); in the assay with R275C/Slo1WT/beta2 it was -0.0323 (inactive).

Take `CC1=C(/C=C/C(C)=C/C=C/C(C)=C/C(=O)O)C(C)(C)CCC1`: the inhibition in assay [1] was 16%; in assay [12], 1.36% (inactive); in [13], 2.57% (inactive). The score in assay [2] is 0.91. The molecule also returned a rescue above control in [3] of 3.71. Also, the cytochrome c release ratio in [4] was 3.67. In addition, the inhibition of aggregation in [5] was 19.4%. Besides, the glutamate uptake change in assay [6] was -29.4%. The aggregation suppression score in assay [7] was determined as 0.795. In assay [10], the survival was 12.6 (inactive) and 136 (inactive). Also, the fluorescence ratio in assay [11] was 1.02 (inactive); in assay [14], 0.87 (inactive). Also, the log fold change Tl+ flux in the assay on R275C is 0.0107 (inactive); in the assay on R275C/beta1, 0.0531 (inactive); with R275C/beta2Delta, 0.0707 (inactive); with R275C/beta4, -0.0336 (inactive); with R275C/Slo1WT/beta2, -0.0605 (inactive).

In the case of `CC(=O)OCC(CCn1cnc2cnc(N)nc21)COC(C)=O`, the fluorescence ratio in [11] was 1.06 (inactive); in assay [14], 0.99 (inactive). Also, the inhibition was -1.98% (inactive) in assay [12]; -4.72% (inactive) in [13]; 1.9% in assay [9] (BGB IC20 combo, at 0.005 µM); -6.07% in assay [9] (BGB IC40 combo, at 0.005 µM); -14.6% in assay [9] (BGB IC40 combo, at 0.05 µM); -31.4% (inactive) in assay [9] (at 0.5 µM). Further, the inhibition in assay [9] (cisplatin combo, at 0.05 µM) is -17.8%; in [9] (cisplatin combo, at 0.5 µM) it was -37.3%; in assay [9] (cisplatin combo, at 5 µM), -37.5%; in [9] (setting [15]), -40.1%. Moreover, the z-score in assay [8] was 0.72 (inactive) and 0.425 (inactive) and 0.32 (inactive). For the same molecule, the log fold change Tl+ flux is -0.0357 (inactive) in the assay with R275C; 0.0343 (inactive) in the assay with R275C/beta1; -0.0321 (inactive) in the assay with R275C/beta2Delta; 0.0276 (inactive) in the assay on R275C/beta4; 0.0386 (inactive) in the assay on R275C/Slo1WT/beta2.

Consider `CCOC(=O)C1=C(C)NC(C)=C(C(=O)OC)C1c1cccc([N+](=O)[O-])c1` (centres undefined), for which the survival in assay [10] was 5.33 (inactive). Further, the fluorescence ratio in assay [11] is 1 (inactive); in assay [14], 1.03 (inactive). Further, the results for the inhibition in assay [12] and in assay [13] were 4.36% (inactive) and 8.37% (inactive), respectively. Further, the log fold change Tl+ flux with R275C is 0.0204 (inactive); with R275C/beta1, 0.00401 (inactive); in the assay on R275C/beta2Delta, -0.0485 (inactive); in the assay on R275C/beta4 it was -0.023 (inactive); with R275C/Slo1WT/beta2 it was 0.016 (inactive).

For the origin of these results see PubChem BioAssay.
